A short description of test [1]: Primary qHTS for inhibitors of La Crosse Virus (LACV) - induced cell death in SH-SY5Y cells (AID 1508616).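 Further: top concentration of the series differs between compounds; higher means more rescue of cells from virus-induced death.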 Summed up: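 Rescue of virus-induced death was read as ATPLite luminescence after 6 days at 37C, scaled between DMSO wells with LACV and without virus. Cells were SH-SY5Y, 6000/well, infected at 0.01 MOI after compound addition.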
On the technique in general: In qHTS, concentration-response curves come from the screen itself.

In test [2] the target is Calcium and integrin-binding protein 1 (Homo sapiens) (UniProt Q99828). Put plainly: Primary qHTS for Identification of Calcium Integrin Binding Protein 1 (CIB1) Competitor (AID 1508620). Further: top concentration of the series differs between compounds. Summed up: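 Fluorescence polarization competition: GST-tagged CIB1 (1 uM final) preincubated with compound 15 min at room temperature, then FITC-labelled alphaIIb peptide (100 nM final) added. After 15 min at room temperature, polarization read at Ex 480/Em 540.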
Calcium and integrin-binding protein 1 (Homo sapiens), sequence (Q99828 whole entry, looked up): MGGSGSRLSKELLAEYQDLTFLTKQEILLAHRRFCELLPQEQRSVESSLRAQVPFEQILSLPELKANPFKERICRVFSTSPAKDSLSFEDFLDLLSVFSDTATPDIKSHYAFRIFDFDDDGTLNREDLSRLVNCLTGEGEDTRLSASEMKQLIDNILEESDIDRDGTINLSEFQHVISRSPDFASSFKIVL

The nature of test [3]: Counterscreen qHTS for small molecule stabilizers of the endoplasmic reticulum resident proteome: GLuc-NoTag assay (AID 1508627). Further: series mostly up to about 76 µM. Summed up:
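Counterscreen line: SH-SY5Y-GLuc-NoTag. Seed, 5 h; compound, 19 h; thapsigargin 100 nM, 4 h; 37C/5% CO2. Readout: secreted GLuc luminescence, coelenterazine 0.07x final, no lysis.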
In general terms: The purpose of a counterscreen is to sort out artefacts and off-target activity.

Test [4] can be described thus: Confirmatory qHTS for small molecule stabilizers of the endoplasmic reticulum resident proteome: Secreted ER Calcium Modulated Protein (SERCaMP) assay (AID 1508628). Further: potency means the concentration at half of the fitted maximal effect; nearly all actives have a fitted effect of over 40% in size. Summed up: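 Reporter secretion upon ER calcium depletion (100 nM thapsigargin, 4 h, 37C) is measured as medium luminescence with coelenterazine, after 16 h compound pretreatment of SH-SY5Y-GLuc-SERCaMP cells; primary at three concentrations up to 38.3 uM, follow-up at 11 (up to 76.6 uM).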

The nature of test [5]: Cell Viability qHTS for small molecule stabilizers of the endoplasmic reticulum resident proteome (AID 1508629).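 Further: human SH-SY5Y neuroblastoma cells carrying the GLuc-SERCaMP reporter; compound exposure about 46 h in total before the viability read.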 Particulars: cell viability counter-screen, 100 nM thapsigargin for final 4 h.
The nature of test [6]: Primary qHTS for small molecule stabilizers of the endoplasmic reticulum resident proteome: Secreted ER Calcium Modulated Protein (SERCaMP) assay (AID 1508630). Summed up:
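The SH-SY5Y reporter protocol was run at 3 concentrations up to 38.3 uM (primary) or 11 concentrations (follow-up): 16 h compound, 100 nM thapsigargin for 4 h, then extracellular luciferase luminescence.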

Test [7] is described as follows: A High-Content qHTS Against Drug Library for the Identification of Small Molecules that Inhibit DYT1 Early Onset Primary Dystonia-Associated Cell Pathology (AID 1645839; calls by dose curve; further: series mostly up to about 46 µM). The method, boiled down:
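Cells were seeded and left for 24 h, then dosed with compound alongside tetracycline induction of mutant EGFP-TorsinA. They were incubated for 48 h, fixed in 4% paraformaldehyde, permeabilized and imaged for mislocalization (%pathology) and cell count.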

Each structure is given as a SMILES string. Results filed as inconclusive are left out. Entries that show only a call come without a potency. Values without a mark were called inactive. Activity calls are given as the source filed them. Unless noted, the call rests on the fitted dose curve; in most records, active means well fitted curve in the direction sought with a large enough effect; inconclusive means small, poorly fitted or top-dose-only effect, or another doubt; inactive means no such curve, though single readings can be large; an effect the other way counts as inactive or inconclusive.

As for `CN1CCCCC1CCN1c2ccccc2Sc2ccc(S(C)=O)cc21` (stereo unspecified), the molecule was called inactive in test [1] and in test [2]. Also, the Potency result in test [3] was “inactive”. In test [4], the Potency was 12.6 µM (active). Also, in test [5], the max response was -1.8%.

On to `OC[C@H]1O[C@@H](O[C@@H]2[C@@H](CO)O[C@](O)(CO)[C@H]2O)[C@H](O)[C@@H](O)[C@H]1O`, for which the molecule was classed as inactive in test [1] and in test [2]. The Potency entry in test [6] is “inactive”.

Regarding `CCN(CC)C(=O)Nc1ccc(OCC(O)CNC(C)(C)C)c(C(C)=O)c1` (stereo unspecified), the molecule was called inactive in test [1] and in test [2]. Also, the Potency entry in test [6] is “inactive”.

On to `CCOC(CN1CCN(CC(C)C(=O)c2ccccc2)CC1)c1ccccc1` (stereo unspecified), for which the call in test [1] and in test [2] was inactive. The Potency entry in test [6] was “inactive”.

For the molecule `O=C(O)c1ccccc1O`, the result in test [1] and in test [2] was inactive. In addition, in test [6], the Potency result is “inactive”.

Regarding `CS(=O)(=O)c1ccc([C@@H](O)[C@@H](CF)NC(=O)C(Cl)Cl)cc1`, the outcome in test [1] and in test [2] was inactive.

On to `CCCCOC(=O)c1ccc(O)cc1`, for which the molecule was called inactive in test [1] and in test [2].

`[O-][n+]1cccc(CO)c1`: the molecule was called inactive in test [1] and in test [2]. Besides, the Potency result in test [6] and in test [7] was “inactive” in each case.

For `CC(=O)CCC(=O)O`, the result in test [1] and in test [2] was inactive. The Potency entry in test [6] and in test [7] was “inactive” throughout.

On to `Cc1cc(CC(=O)O)n(C)c1C(=O)c1ccc(Cl)cc1`, for which the molecule was called inactive in test [1] and in test [2]. Further, the Potency result in test [6] and in test [7] was “inactive” each time.

For the molecule `O=c1[nH]cnc2c1ncn2[C@@H]1O[C@H](CO)[C@@H](O)[C@H]1O`, the molecule was called inactive in test [1] and in test [2]. Also, the Potency entry in test [6] and in test [7] was “inactive” throughout.

As to `NS(=O)(=O)c1cc2c(cc1Cl)NC(CSCc1ccccc1)=NS2(=O)=O`, the result in test [1] and in test [2] was inactive. Besides, the Potency entry in test [6] and in test [7] was “inactive” each time.

Turning to `CC(COc1ccccc1)NC(C)C(O)c1ccc(O)cc1` (stereo unspecified), the result in test [1] and in test [2] was inactive. For the same molecule, the Potency entry in test [6] and in test [7] was “inactive” each time.

With `Nc1ccc(S(=O)(=O)Nc2ccc(Cl)nn2)cc1`, the call in test [1] and in test [2] was inactive. For the same molecule, the Potency result in test [6] and in test [7] was “inactive” throughout.

In the case of `O=C(Oc1ccccc1C(=O)O)c1ccccc1O`, the molecule was called inactive in test [1] and in test [2]. Also, the Potency entry in test [6] and in test [7] was “inactive” each time.

Take `O=C(O)CN1C(=O)c2cccc3cccc(c23)C1=O`: the molecule was classed as inactive in test [1] and in test [2]. Further, the Potency result in test [6] and in test [7] was “inactive” in each case.

Consider `C[C@@H]1CN(c2c(F)c(F)c3c(=O)c(C(=O)O)cn(C4CC4)c3c2F)C[C@H](C)N1`, for which the call in test [1] and in test [2] was inactive. Moreover, the Potency result in test [6] and in test [7] was “inactive” in each case.

Turning to `O=C1NS(=O)(=O)c2ccccc21`, the call in test [1] and in test [2] was inactive. For the same molecule, the Potency result in test [6] and in test [7] was “inactive” each time.

On to `CCCCC(CC)COC(=O)c1ccccc1O` (stereo unspecified), for which the call in test [1] and in test [2] was inactive. The Potency result in test [6] and in test [7] was “inactive” throughout.

With `CCC(=O)c1ccc(O)cc1`, the molecule was classed as inactive in test [1] and in test [2]. The Potency entry in test [6] and in test [7] was “inactive” each time.

In the case of `NC(CSCC(=O)O)C(=O)O` (stereo unspecified), the call in test [1] and in test [2] was inactive. The Potency result in test [6] and in test [7] was “inactive” in each case.

Take `O=C(O)[C@@H]1CSCN1`: the outcome in test [1] and in test [2] was inactive. The Potency entry in test [6] and in test [7] was “inactive” throughout.

In the case of `NC(=O)N/N=C/c1ccc([N+](=O)[O-])o1`, the call in test [1] and in test [2] was inactive. Moreover, the Potency result in test [6] and in test [7] was “inactive” in each case.

With `N[C@H]1C(O)O[C@H](CO)[C@@H](O)[C@@H]1O` (stereo partly specified), the molecule was classed as inactive in test [1] and in test [2]. The Potency entry in test [6] and in test [7] was “inactive” each time.

In the case of `CN(C)CCN(Cc1ccccc1)c1ccccn1`, the call in test [1] and in test [2] was inactive. The Potency result in test [6] and in test [7] was “inactive” throughout.

Take `COc1ccc(S(=O)(=O)Nc2nnc(CC(C)C)s2)cc1`: the molecule was called inactive in test [1] and in test [2]. For the same molecule, the Potency result in test [6] and in test [7] was “inactive” in each case.

As to `Nc1nc2c(ncn2CCC(CO)CO)c(=O)[nH]1`, the call in test [1] and in test [2] was inactive. Also, the Potency entry in test [6] and in test [7] was “inactive” each time.

Source of the values: PubChem BioAssay (NCATS).
